Compound activity from PubChem.
uPA generation = inhibitors of cell surface uPA generation. cell surface uPA generation assay, qHTS. Potency, µM (doses to about 38.3 µM), for the others: at the top dose activity change, negative = inhibition, actives largely listed as inhibitors. 330,000 tested, 0.31% active. AID 540303; active = well fitted inhibition curve with a large enough effect; inconclusive = small, poorly fitted or top-dose-only effect; inactive = no such curve, though single readings can be large or run the other way; tested in mouse RAW 264.7 cells; note: potency is the fitted concentration of half-maximal effect; % is set by controls: 0 for no effect and ±100 for the full control effect; nearly all actives have a fitted effect of over 55% in size
Giardia killer = kills Giardia lamblia; AID 540267; 340,000 tested, 0.15% active; activity change, % at 7.66 µM, hits read low; Giardia lamblia trophozoite viability; in the data active = activity change below about -80%; inconclusive = between about -30% and that limit;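 note: parasites exposed to compound for two days anaerobically before the ATP read; % is set by controls: 0 for no effect and ±100 for the full control effect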
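Each well holds 100 Giardia trophozoites and compound. After two days (48 hrs) at 37 deg C in anaerobic conditions, ATP is quantified by luminescence.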
SW480 rereplic = inducers of DNA re-replication in SW480 colon cancer cells; SW480 DNA re-replication, Hoechst DNA content imaging, 48 h; Potency, µM (titrated, usually from 46.1 µM), inactives show at the highest dose re-replication activation, most hits filed as activators; 340,000 tested, 1.8% active; note: potency is the fitted concentration of half-maximal effect; % of control where 0% means no effect; nearly all actives have a fitted effect of over 55% in size
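DNA re-replication was detected as more nuclei of elevated Hoechst intensity after 48 hr exposure to compound (23 nL pinned per well of 250 cells).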
MCF10A rereplic = inducers of DNA re-replication in MCF 10A breast cells | 350,000 tested, 2.9% active | Potency, µM (top dose mostly 46.1 µM), without a hit: at the highest dose activity, positive = re-replication, most hits filed as activators | MCF 10A DNA re-replication, Hoechst nuclear intensity, 48 h; note: potency is the fitted concentration of half-maximal effect; % of control where 0% means no effect; nearly all actives have a fitted effect of over 50% in size
Starred values were filed as active, the others as inactive; ! = not confirmed by another sample. Most compounds without a hit are left out; they make up all but 4.3% or so of the library. Unless noted, calls come from the whole dose curve; as a rule, active = well fitted activation curve with a large enough effect; inconclusive = small, poorly fitted or top-dose-only effect; inactive = no such curve, though single readings can be large or run the other way.

How did CCOC(=O)COc1cccc2c(=O)n(CC(=O)NCc3ccccc3)ccc12 do in these assays?
uPA generation: 0.2µM*; Giardia killer: 7; SW480 rereplic: inconclusive; MCF10A rereplic: 1.5µM*

Results for CCN(CC)c1ccc(/C=N/NC(=O)Cc2cccs2)c(O)c1 ?
uPA generation: -19%; Giardia killer: 29; SW480 rereplic: inconclusive; MCF10A rereplic: inconclusive

Results for Nc1nonc1-n1nnc(C(=O)N/N=C/c2cc(Br)ccc2O)c1CNc1ccccc1 ?
uPA generation: 12%; Giardia killer: inconclusive; SW480 rereplic: inconclusive; MCF10A rereplic: 7.3µM*

What do the screens show for `Cc1cc(NC(=O)/C(C#N)=C/c2ccc(-c3ccc(SC(F)F)cc3)o2)n(-c2ccccc2)n1`?
uPA generation: 3%; Giardia killer: 14; SW480 rereplic: inconclusive; MCF10A rereplic: 5.8µM*

What do the screens show for `O=C(N/N=C/c1ccc([N+](=O)[O-])o1)c1ccc(O)cc1`?
uPA generation: 7.1µM*; Giardia killer: -26; SW480 rereplic: inconclusive; MCF10A rereplic: inconclusive

How did Cc1ccc2c(c1)[C@H]1[C@H](CO2)[C@H](c2ccccc2)[C@]2(C)C(=O)Nc3cc(Cl)ccc3C(=O)N12 do in these assays?
uPA generation: inconclusive; Giardia killer: 12; SW480 rereplic: inconclusive; MCF10A rereplic: 9.2µM*

Results for Cc1c(Cn2ccnc2)c2ccccc2n1CCC(=O)O ?
SW480 rereplic: -14%; MCF10A rereplic: 1%

What do the screens show for `Cc1cccn2c(=O)c3cc(C(=O)NC4CCCC4)n(C)c3nc12`?
uPA generation: inconclusive; Giardia killer: 9; SW480 rereplic: 4.6µM*; MCF10A rereplic: 13µM*

Results for COc1cc(C(=S)N2CCN(c3cccc(Cl)c3)CC2)ccc1O ?
uPA generation: -12%; Giardia killer: -5; SW480 rereplic: 21µM*; MCF10A rereplic: 15µM*

Results for Cc1ccc2c(c1)[C@H]1[C@H](CO2)[C@H](c2ccccc2)[C@]2(C)C(=O)Nc3ccc(F)cc3C(=O)N12 ?
uPA generation: inconclusive; Giardia killer: -11; SW480 rereplic: 5.8µM*; MCF10A rereplic: 3.3µM*

Results for COC(=O)c1ccc(Oc2cc(C)nc(-n3nc(C)cc3C)n2)cc1 ?
Giardia killer: 2; SW480 rereplic: 0.82µM*; MCF10A rereplic: 2.1µM*

Results for CCC1(C)Cc2c(sc3nc(NN)n(C)c(=O)c23)CO1 (configuration not stated) ?
uPA generation: -6%; Giardia killer: -7; SW480 rereplic: inconclusive; MCF10A rereplic: 21µM*

What do the screens show for `COc1ccc(O)c(/C=N/Nc2nc(Nc3ccccc3)nc(-n3nc(C)cc3C)n2)c1`?
uPA generation: 14%; Giardia killer: -6; SW480 rereplic: inconclusive; MCF10A rereplic: inconclusive

What do the screens show for `CCCCC(CC)C(=O)Oc1ccc(O)c(C(C)(C)C)c1` (configuration not stated)?
uPA generation: 7%; Giardia killer: 25; SW480 rereplic: 9%; MCF10A rereplic: 4.1µM*

How did Cc1cc(C)c2sc(N(CCCN(C)C)C(=O)c3ccc(S(=O)(=O)N(C)Cc4ccccc4)cc3)nc2c1 do in these assays?
uPA generation: inconclusive; Giardia killer: -28; SW480 rereplic: inconclusive; MCF10A rereplic: inconclusive

How did O=C(COC(=O)C1CC2CCCC(C1)C2=O)Nc1ccccc1 (configuration not stated) do in these assays?
uPA generation: 0%; Giardia killer: 20; SW480 rereplic: -4%; MCF10A rereplic: -4%

Results for O=C(OC1CCOC1=O)c1cc(-c2cccs2)nc2ccccc12 (configuration not stated) ?
uPA generation: -3%; Giardia killer: inconclusive; SW480 rereplic: -1%; MCF10A rereplic: -14%

Results for CC(C)(C)/C(O)=C/c1nc2ccccc2[nH]c1=O ?
uPA generation: -3%; Giardia killer: -2; SW480 rereplic: 5%; MCF10A rereplic: 12%

Results for N#C/C(=C\c1c(Cl)cccc1Cl)c1nn(-c2ccccc2)c(-n2cccc2)c1C#N ?
uPA generation: -4%; Giardia killer: 6; SW480 rereplic: -7%; MCF10A rereplic: 16µM*

How did O=C(/C=C/c1cccc([N+](=O)[O-])c1)n1cnc2ccccc21 do in these assays?
uPA generation: -10%; Giardia killer: -11; SW480 rereplic: 5.8µM*; MCF10A rereplic: 3.7µM*

How did CCN(CC)c1ccc(/C=N/Nc2nc3ccccc3[nH]2)c(O)c1 do in these assays?
uPA generation: 0%; Giardia killer: 8; SW480 rereplic: 2.1µM*; MCF10A rereplic: 18µM*

Results for O=C(Nc1nnc(SCc2cccc(F)c2)s1)c1ccco1 ?
uPA generation: 10%; Giardia killer: 4; SW480 rereplic: -76%; MCF10A rereplic: 0.29µM*

What do the screens show for `CC(C)(C)OC(=O)N/N=C\c1ccc([N+](=O)[O-])s1`?
uPA generation: 1%; Giardia killer: 1; SW480 rereplic: inconclusive; MCF10A rereplic: -26%

How did C=C(CN(C)C)C(=O)c1cc(C)ccc1C do in these assays?
uPA generation: 17%; Giardia killer: -10; SW480 rereplic: 5.8µM*; MCF10A rereplic: 2.6µM*

What do the screens show for `CC(C)(C)C(=O)CNS(=O)(=O)c1ccc(S(=O)(=O)NC2CC2)cc1`?
uPA generation: 1%; Giardia killer: -16; SW480 rereplic: -37%; MCF10A rereplic: -1%

How did COc1ccc(C(NC(C)=O)c2cc(Cl)c3cccnc3c2O)cc1 (configuration not stated) do in these assays?
uPA generation: 6.3µM*; Giardia killer: -16; SW480 rereplic: 18%; MCF10A rereplic: inconclusive

Results for O=C(CSc1cccc2cccnc12)N1CCCC1 ?
uPA generation: 2%; Giardia killer: 6; SW480 rereplic: inconclusive; MCF10A rereplic: 12µM*

How did O=C(Cc1ccccc1)NC(=S)Nc1ccc(OC(F)F)cc1 do in these assays?
uPA generation: -4%; Giardia killer: 4; SW480 rereplic: 7%; MCF10A rereplic: -6%

Results for CSc1ccc(/C=N/n2c(C3CCCCC3)n[nH]c2=S)cc1 ?
uPA generation: -1%; Giardia killer: 1; SW480 rereplic: inconclusive; MCF10A rereplic: 16µM*

Results for CC(C)CC(=NNC(=O)c1ccncc1)c1cc(Cl)ccc1O ?
uPA generation: -9%; Giardia killer: 10; SW480 rereplic: 1.2µM*; MCF10A rereplic: inconclusive

Results for O=C(NCc1ccco1)C1CCN(C(=O)c2ccc(Cl)cc2)CC1 ?
uPA generation: 12%; Giardia killer: -3; SW480 rereplic: -3%; MCF10A rereplic: 0%

How did O=c1c2ccccc2nc(/C=C/c2ccc([N+](=O)[O-])o2)n1CCCO do in these assays?
uPA generation: -3%; Giardia killer: -88*; SW480 rereplic: 4.5µM*; MCF10A rereplic: 4.5µM*

How did CCOC(=O)/C(=C\c1ccccc1)C(=O)c1cc(C(C)=O)c(Nc2ccccc2)s1 do in these assays?
uPA generation: inconclusive; Giardia killer: 2; SW480 rereplic: 11%; MCF10A rereplic: 20%

Results for Cc1sc(NC(=O)Cc2ccc3c(c2)OCO3)nc1-c1ccc2c(c1)CCN2C(=O)c1cccc(F)c1 ?
uPA generation: 3%; Giardia killer: -19; SW480 rereplic: -8%; MCF10A rereplic: 3%
